Records with an inconclusive call do not appear. Active and inactive are the calls of the source. Unless noted, calls follow the shape of the dose curve; as a rule, active = well fitted curve in the direction sought with a large enough effect in the repeat runs; inconclusive = weak or mixed curves; inactive = no such curve, though single readings can be large; an effect the other way counts as inactive or inconclusive. Where a SMILES comes first, the peptide text is derived from it. [ ]: non-standard residue; d: D form. pGlu = O=C1CC[C@@H](C(=O)O)N1
What was measured:
[1] = qHTS assay to identify small molecule that activate the aryl hydrocarbon receptor (AhR) signaling pathway - cell viability counter screen (AID 743086);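 also: HepG2 liver cells carrying the AhR DRE luciferase reporter; series mostly up to about 70 µM; nearly all actives have a fitted effect of over 45% in size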
Procedure, shortened: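 HepG2-AhR-luc (HG2L7.5c1) cells, 4000/well, were preincubated 5 h at 37C, exposed to compound in qHTS format for 24 hr at 37C, then given CellTiter-Fluor for 30 min; viability was read as fluorescence in the reporter wells.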

[2] = molecular target: Peroxisome proliferator-activated receptor gamma (Homo sapiens) (UniProt P37231); assay: qHTS assay to identify small molecule agonists of the peroxisome proliferator-activated receptor gamma (PPARg) signaling pathway (AID 743094; active = well fitted activation curve with a large enough effect in the signal ratio in the repeat runs, not every such curve was filed as active; the % refers to the signal ratio)
Sequence of Peroxisome proliferator-activated receptor gamma (Homo sapiens) (P37231 whole entry, looked up): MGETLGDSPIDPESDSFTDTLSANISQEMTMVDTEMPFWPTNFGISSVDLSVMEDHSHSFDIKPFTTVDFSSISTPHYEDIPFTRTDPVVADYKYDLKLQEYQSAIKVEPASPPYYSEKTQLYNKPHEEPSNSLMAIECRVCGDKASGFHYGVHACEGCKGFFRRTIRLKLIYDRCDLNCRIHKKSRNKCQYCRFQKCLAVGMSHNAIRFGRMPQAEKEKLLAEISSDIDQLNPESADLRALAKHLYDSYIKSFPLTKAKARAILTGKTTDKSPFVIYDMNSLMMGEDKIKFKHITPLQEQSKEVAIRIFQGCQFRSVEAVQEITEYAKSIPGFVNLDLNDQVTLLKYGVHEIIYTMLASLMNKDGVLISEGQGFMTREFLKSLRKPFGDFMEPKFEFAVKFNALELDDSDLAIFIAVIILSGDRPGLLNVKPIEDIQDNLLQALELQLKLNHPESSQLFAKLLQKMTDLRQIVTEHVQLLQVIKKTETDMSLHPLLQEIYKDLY
Procedure, shortened: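 Agonist activity was taken from a beta-lactamase reporter (FRET substrate, 1 h at room temperature) in HEK293H cells carrying a PPARg UAS-bla construct. Compounds in DMSO were incubated 17 h at 37C after a 5 h cell pre-incubation.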

[3] = qHTS assay for small molecule agonists of the antioxidant response element (ARE) signaling pathway - cell viability counter screen (AID 743203; calls by dose curve; also: nearly all actives have a fitted effect of over 55% in size)
Procedure, shortened: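 Viability counter screen: CellTiter-Glo luminescence, read after 30 min at room temperature, in ARE-bla HepG2 wells. Compound exposure lasted 16 h at 37C/5% CO2, following a 5 h pre-incubation of the cells after plating.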

[4] = qHTS assay for small molecule activators of the heat shock response signaling pathway - cell viability counter screen (AID 743209); also: nearly all actives have a fitted effect of over 50% in size
Procedure, shortened: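 Cytotoxicity counter screen run in the same wells as the heat-shock bla reporter assay: HeLa HSE-bla cells, 5 h compound exposure at 37 C, viability read by CellTiter-Glo luminescence.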

[5] = qHTS assay for small molecule activators of the heat shock response signaling pathway (AID 743210; active = well fitted activation curve with a large enough effect in the signal ratio in the repeat runs, with a control signal flat, not every such curve was filed as active; the % refers to the signal ratio; also: series mostly up to about 63 µM)
Procedure, shortened: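 Heat shock element–beta-lactamase HeLa reporter cells; qHTS with compounds for 5 h at 37 C; detection by FRET substrate fluorescence after 2.5 h at RT.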

[6] = qHTS assay to identify small molecule agonists of the peroxisome proliferator-activated receptor delta (PPARd) signaling pathway - cell viability counter screen (AID 743211); also: nearly all actives have a fitted effect of over 55% in size
Procedure, shortened: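 Viability was measured as CellTiter-Glo luminescence (30 min, room temperature) in the same wells as the beta-lactamase readout. GeneBLAzer PPARd UAS-bla HEK293H cells received compound after 5 h plating and were incubated 17 h at 37 C.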

[7] = molecular target: Peroxisome proliferator-activated receptor delta (Homo sapiens) (UniProt Q03181); assay: qHTS assay to identify small molecule agonists of the peroxisome proliferator-activated receptor delta (PPARd) signaling pathway (AID 743212; calls by dose curve)
Sequence of Peroxisome proliferator-activated receptor delta (Homo sapiens) (Q03181 whole entry, looked up): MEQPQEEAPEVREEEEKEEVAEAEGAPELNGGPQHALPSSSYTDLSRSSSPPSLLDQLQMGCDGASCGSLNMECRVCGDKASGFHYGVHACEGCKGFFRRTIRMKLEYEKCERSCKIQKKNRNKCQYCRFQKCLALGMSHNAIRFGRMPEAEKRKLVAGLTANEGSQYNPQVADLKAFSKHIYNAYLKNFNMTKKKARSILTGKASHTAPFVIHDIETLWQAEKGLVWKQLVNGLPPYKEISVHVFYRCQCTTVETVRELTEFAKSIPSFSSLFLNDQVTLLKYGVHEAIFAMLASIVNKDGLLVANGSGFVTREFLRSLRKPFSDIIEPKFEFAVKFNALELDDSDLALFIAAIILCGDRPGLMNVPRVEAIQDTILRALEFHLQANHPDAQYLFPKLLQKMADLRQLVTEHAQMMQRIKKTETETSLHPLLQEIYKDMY
Procedure, shortened: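 Beta-lactamase reporter read by fluorescence (LiveBLAzer B/G FRET, 2 h, room temperature). Test agents, in DMSO, incubated at 37 C with PPARd-bla HEK293H cells.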

[8] = qHTS assay to identify small molecule antagonists of the peroxisome proliferator-activated receptor delta (PPARd) signaling pathway - cell viability counter screen (AID 743213); also: nearly all actives have a fitted effect of over 50% in size
Procedure, shortened: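 Luminescence from CellTiter-Glo, added after the bla read and incubated 30 min at room temperature, gives viability of HEK293H PPARd-bla cells exposed to compounds for 17 h at 37 C with 300 nM L165041.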

[9] = molecular target: Peroxisome proliferator-activated receptor delta (Homo sapiens) (UniProt Q03181); assay: qHTS assay to identify small molecule antagonists of the peroxisome proliferator-activated receptor delta (PPARd) signaling pathway (AID 743215; active = well fitted inhibition curve with a large enough effect in the signal ratio in the repeat runs, not every such curve was filed as active; the % refers to the signal ratio;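 also: cells stimulated with agonist L165041 at 300 nM final during compound exposure; series mostly up to about 62 µM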)
Procedure, shortened: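 Agonist L165041 (300 nM final) added with compound to PPARd-bla HEK293H UAS-bla reporter cells; 17 h incubation at 37 C. Read-out: LiveBLAzer FRET substrate, 2 h at room temperature, fluorescence intensity.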

[10] = molecular target: Bile acid receptor (Homo sapiens) (UniProt Q96RI1); assay: qHTS assay to identify small molecule antagonists of the farnesoid-X-receptor (FXR) signaling pathway (AID 743217; active = well fitted inhibition curve with a large enough effect in the signal ratio in the repeat runs, not every such curve was filed as active; the % refers to the signal ratio)
Sequence of Bile acid receptor (Homo sapiens) (Q96RI1 whole entry, looked up): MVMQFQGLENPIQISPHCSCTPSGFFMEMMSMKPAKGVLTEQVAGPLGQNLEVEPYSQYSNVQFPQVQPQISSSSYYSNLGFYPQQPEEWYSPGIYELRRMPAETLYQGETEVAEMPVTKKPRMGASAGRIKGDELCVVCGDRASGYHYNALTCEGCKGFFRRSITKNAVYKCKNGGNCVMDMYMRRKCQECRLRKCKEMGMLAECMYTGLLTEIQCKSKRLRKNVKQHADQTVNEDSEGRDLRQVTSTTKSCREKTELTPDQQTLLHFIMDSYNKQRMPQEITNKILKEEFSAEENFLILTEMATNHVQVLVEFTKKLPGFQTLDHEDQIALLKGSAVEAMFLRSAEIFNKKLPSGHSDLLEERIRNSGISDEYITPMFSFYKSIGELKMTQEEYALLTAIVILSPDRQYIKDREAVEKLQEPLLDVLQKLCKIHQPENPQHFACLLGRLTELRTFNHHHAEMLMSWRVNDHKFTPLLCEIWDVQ
Procedure, shortened: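 Antagonist mode: chenodeoxycholic acid at 50 uM final stimulates a UAS-driven beta-lactamase reporter in HEK 293T FXR-bla cells during 16 h, 37C compound exposure. Read-out is FRET substrate fluorescence after 2 h at room temperature.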

[11] = qHTS assay to identify small molecule antagonists of the farnesoid-X-receptor (FXR) signaling pathway - cell viability counter screen (AID 743221; active = well fitted cell-killing curve with a large enough effect in the repeat runs, not every such curve was filed as active; also: nearly all actives have a fitted effect of over 50% in size)
Procedure, shortened: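 Cytotoxicity counter screen run in the FXR-bla reporter wells: HEK 293T cells exposed to compound with 50 uM (final) chenodeoxycholic acid for 16 h, 37 C, then viability measured by CellTiter-Glo luminescence after 30 min, room temperature.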

[12] = molecular target: Vitamin D3 receptor (Homo sapiens) (UniProt P11473); assay: qHTS assay to identify small molecule agonists of the vitamin D receptor (VDR) signaling pathway (AID 743222; calls by dose curve)
Sequence of Vitamin D3 receptor (Homo sapiens) (P11473 whole entry, looked up): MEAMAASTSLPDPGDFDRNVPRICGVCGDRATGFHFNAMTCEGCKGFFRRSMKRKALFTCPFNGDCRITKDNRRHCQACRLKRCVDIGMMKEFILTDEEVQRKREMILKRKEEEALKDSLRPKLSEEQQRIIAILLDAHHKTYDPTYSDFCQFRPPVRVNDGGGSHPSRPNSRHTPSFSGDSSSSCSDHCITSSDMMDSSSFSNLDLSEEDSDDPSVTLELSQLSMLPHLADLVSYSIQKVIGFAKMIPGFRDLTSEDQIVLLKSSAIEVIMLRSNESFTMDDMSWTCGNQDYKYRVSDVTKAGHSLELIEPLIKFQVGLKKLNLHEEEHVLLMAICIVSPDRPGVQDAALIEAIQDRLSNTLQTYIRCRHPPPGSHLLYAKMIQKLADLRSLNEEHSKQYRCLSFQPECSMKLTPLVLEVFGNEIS
Procedure, shortened: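 Agonist mode, beta-lactamase reporter: fluorescence from LiveBLAzer B/G FRET substrate (2 h, room temperature) read after 16 h compound treatment at 37 C of VDR-bla cells, which were pre-incubated 4 h after seeding.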

[13] = molecular target: Vitamin D3 receptor (Homo sapiens) (UniProt P11473); assay: qHTS assay to identify small molecule antagonists of the vitamin D receptor (VDR) signaling pathway (AID 743223; active = well fitted inhibition curve with a large enough effect in the signal ratio in the repeat runs, not every such curve was filed as active; the % refers to the signal ratio)
Procedure, shortened: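 Antagonist mode: compound added to VDR-bla cells alongside agonist 1alpha,25-dihydroxyvitamin D3 (3 nM final), incubation 16 h at 37C. Read-out is LiveBLAzer FRET fluorescence, 2 h at room temperature.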

[14] = qHTS assay to identify small molecule agonists of the vitamin D receptor (VDR) signaling pathway - cell viability counter screen (AID 743224); also: series mostly up to about 63 µM; nearly all actives have a fitted effect of over 50% in size
Procedure, shortened: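 Counter screen run in the same wells as the VDR-bla reporter assay: CellTiter-Glo luminescence, 30 min at room temperature, after 16 h compound treatment at 37C of cells pre-plated for 4 h.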

[15] = molecular target: Peroxisome proliferator-activated receptor gamma (Homo sapiens) (UniProt P37231); assay: qHTS assay to identify small molecule antagonists of the peroxisome proliferator-activated receptor gamma (PPARg) signaling pathway (AID 743191; calls by dose curve; also: series mostly up to about 63 µM; nearly all actives have a fitted effect of over 30% in size)
Procedure, shortened: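 GeneBLAzer PPARg UAS-bla HEK293H cells carrying a UAS-driven beta-lactamase reporter were plated at 3000 cells/well, preincubated 5 h at 37C, then given compound for 17 h at 37C; LiveBLAzer B/G FRET substrate was read after 1 h at room temperature.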

[16] = qHTS assay to identify small molecule antagonists of the peroxisome proliferator-activated receptor gamma (PPARg) signaling pathway - cell viability counter screen (AID 743194); also: nearly all actives have a fitted effect of over 55% in size
Procedure, shortened: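 PPARg-UAS-bla HEK293H cells were plated, rested 5 h at 37 C, then treated with compounds plus rosiglitazone (50 nM final) for 17 h at 37 C; viability was then read by CellTiter-Glo luminescence after 30 min at room temperature.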

[17] = qHTS assay for small molecule agonists of the antioxidant response element (ARE) signaling pathway (AID 743202; active = well fitted activation curve with a large enough effect in the signal ratio in the repeat runs, not every such curve was filed as active; the % refers to the signal ratio)
Procedure, shortened: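 Following a 16 h, 37 C exposure of reporter HepG2 cells (ARE-driven beta-lactamase, 2,000 cells/well) to compounds, FRET substrate was applied for 2 h at room temperature and fluorescence intensity recorded.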

[18] = qHTS assay to identify small molecule agonists of the farnesoid-X-receptor (FXR) signaling pathway - cell viability counter screen (AID 743218); also: nearly all actives have a fitted effect of over 45% in size
Procedure, shortened: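 Viability counter screen in the same wells: CellTiter-Glo luminescence, 30 min room-temperature incubation, measured after the beta-lactamase read. Cells were GeneBLAzer FXR-UAS-bla HEK 293T, compound-treated 16 h at 37C.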

Measured: Potency

CC(C)C[C@@H](N)C(=O)O
not listed: [15] | [16] | [17] | [18]
inactive: all other assays above

Nc1c2c(nc3c1CCC3)CCCC2
not listed: [2] | [5] | [7] | [8] | [9] | [18]
inactive: all other assays above

C=CCCCCCCCCC(=O)OCC
not listed: [8] | [10] | [12] | [13] | [15] | [17]
inactive: all other assays above

C[N+](C)(C)CCCCCCCCCC[N+](C)(C)C
not listed: [5] | [7] | [9] | [10] | [15]
inactive: all other assays above

COc1ccc2cc1Oc1cc3c(cc1OC)CC[N+](C)(C)[C@H]3Cc1ccc(cc1)Oc1c(OC)c(OC)cc3c1[C@@H](C2)[N+](C)(C)CC3
not listed: [8] | [10] | [16]
inactive: all other assays above

CC1(C)OC[C@@H](COC(=O)CCc2ccc(OC[C@@H](O)CNCCNC(=O)N3CCOCC3)cc2)O1
not listed: [5] | [7] | [9] | [10] | [12] | [17]
inactive: all other assays above

CN1CCN(c2cc3c(nn2)Oc2ccccc2N3C)CC1
not listed: [5] | [10] | [12] | [15]
inactive: all other assays above

CC1OC1C1CCC2(C)OC2C1 (stereo not given)
not listed: [7] | [9] | [10] | [16]
inactive: all other assays above

c1ccc(CCc2ccccc2)cc1
not listed: [14] | [16] | [17] | [18]
inactive: all other assays above

CCCc1nn(C)c2c(=O)[nH]c(-c3cc(S(=O)(=O)N4CCN(C)CC4)ccc3OCC)nc12
not listed: [6] | [8] | [10] | [12] | [16] | [18]
inactive: all other assays above

O=S(=O)(O)c1cccc2ccccc12
not listed: [8] | [10] | [12] | [13] | [17] | [18]
inactive: all other assays above

[Ca+2]
not listed: [2] | [10] | [14] | [17] | [18]
inactive: all other assays above

CC(C)CC(C)(N)C#N (stereo not given)
not listed: [2] | [13] | [18]
inactive: all other assays above

CCNS(=O)(=O)c1ccc(C)cc1
not listed: [10] | [12] | [13] | [16] | [17] | [18]
inactive: all other assays above

CCCCCCC1CCC(=O)O1 (stereo not given)
not listed: [10] | [13] | [15] | [18]
inactive: all other assays above

Cc1onc(-c2c(Cl)cccc2Cl)c1C(=O)Cl
not listed: [1] | [2] | [10] | [12] | [13] | [14] | [15]
inactive: all other assays above

CCNC(=O)[C@@H]1CCCN1C(=O)[C@H](CCCN=C(N)N)NC(=O)[C@H](CC(C)C)NC(=O)CNC(=O)[C@H](Cc1ccc(O)cc1)NC(=O)[C@H](CO)NC(=O)[C@H](Cc1c[nH]c2ccccc12)NC(=O)[C@H](Cc1cnc[nH]1)NC(=O)[C@@H]1CCC(=O)N1 ([pGlu]HWSYGLRP-NHEt)
not listed: [1] | [2] | [10] | [12]
inactive: all other assays above

CNCC(O)c1ccc(O)c(O)c1 (stereo not given)
not listed: [1] | [2] | [7] | [8] | [9] | [10]
inactive: all other assays above

CCOc1c(N2CCOCC2)cnn(C)c1=O
not listed: [1] | [2] | [10] | [15]
inactive: all other assays above

CC1(C)[C@@H]2CC[C@@]1(C)[C@H](O)C2
not listed: [2] | [10] | [12] | [13] | [14] | [15] | [18]
inactive: all other assays above

Source: PubChem BioAssay (Tox21)
